Bioassay records (PubChem BioAssay)
HCV inh: inhibitors of hepatitis C virus infection. Huh7.5.1 HCVcc-Cre infection, luciferase reporter, 44 h. Potency, µM (top dose mostly 41.8 µM), for inactives: top-dose activity change, negative = inhibition, usual class: inhibitors. 340,000 tested, 3.4% active; active means well fitted inhibition curve with a large enough effect; inconclusive means small, poorly fitted or top-dose-only effect, or another doubt; inactive means no such curve, though single readings can be large or run the other way; further: potency means the concentration at half of the fitted maximal effect; on the % scale 0 is the no-effect control and ±100 the full control effect
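Whole-lifecycle infectious HCVcc-Cre system; cells 1,000/well, compound then virus (~0.5 moi) added 4 h after plating, 44 h culture. Luciferase read 15 sec following 15 min substrate incubation, room temp.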
FMDV inh: blocks foot and mouth disease virus. FMDV antiviral cell-based qHTS. Potency, µM (doses to about 57.9 µM), without a hit: at the top dose activity change, negative = inhibition, most hits filed as inhibitors. 410,000 tested, 1.2% active. AID 1159524; calls by dose curve; tested in HEK293T cells; further: read-out not given here; potency means the concentration at half of the fitted maximal effect; on the % scale 0 is the no-effect control and ±100 the full control effect; nearly all actives have a fitted effect of over 45% in size
Marburg entry inh: inhibitors of Marburg virus binding or cell entry. Marburg virus pseudotyped entry inhibition, cell reporter. Potency, µM (top dose mostly 37.8 µM), for inactives: at the highest dose activity change, negative = inhibition, hits mostly inhibitors. 300,000 tested, 1.8% active. AID 540276; calls by dose curve; tested in HEK293 cells; further: potency means the concentration at half of the fitted maximal effect; on the % scale 0 is the no-effect control and ±100 the full control effect
LASV entry inh: blocks Lassa virus binding to or entry into cells | 300,000 tested, 1.2% active | Lassa virus pseudotype entry inhibition, cell reporter | Potency, µM (top dose mostly 37.9 µM), without a hit: at the top dose activity change, negative = inhibition, usual class: inhibitors; calls by dose curve; tested in HEK293 cells; further: potency means the concentration at half of the fitted maximal effect; on the % scale 0 is the no-effect control and ±100 the full control effect; nearly all actives have a fitted effect of over 50% in size
HCMV inh: blocks human cytomegalovirus replication; HFF cells, HCMV-luciferase reporter, 72 h; hits give low values; activity change, negative = inhibition, % at 57.5 µM; 410,000 tested, 4.5% active; in the data active means activity change below about -60%; inconclusive means no clear call, values can overlap the other calls; inactive means above about -39%; further: on the % scale 0 is the no-effect control and ±100 the full control effect
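Luciferase read-out from HCMV-luciferase-infected HFFs (MOI 1 PFU/cell) 72 h post infection at 37C; compounds added after 16 h cell attachment; activity normalized between buffer-only basal and Salinomycin (10uM) inhibitor controls.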
SARS PLP yeast: inhibitors of SARS-CoV papain-like protease in yeast. S. cerevisiae expressing SARS-CoV PLpro, growth rescue. Potency, µM (highest dose often 32.9 µM), for the others: top-dose activity, positive = growth rescue, actives largely listed as activators. 330,000 tested, 0.19% active; calls by dose curve; further: potency means the concentration at half of the fitted maximal effect; 0% is about no effect; nearly all actives have a fitted effect of over 55% in size
Starred values were filed as active, the others as inactive; ? = inconclusive; · = no result given; + = active, no number; ! = a repeat was not active; [ ] = remark or other dose. Sampled rows, rich in hits. Any-hit rate of the full collection: about 8%.

SMILES	HCV inh	FMDV inh	Marburg entry inh	LASV entry inh	HCMV inh	SARS PLP yeast
Cc1occc1-c1nnc(SCC(=O)c2ccc3c(c2)OCCO3)n1CC1CCCO1 (stereo not drawn)	1%	-19%	·	·	-19	0%
COc1ccccc1N1CCN(C(=O)C(Sc2ccccc2)c2ccccc2)CC1 (stereo not drawn)	11µM*	?	6.3µM*	?	16	-12%
COc1cc(-c2cc(C(=O)NCc3ccco3)c3ccccc3n2)cc(OC)c1OC	?	-19%	?	-24%	48	5%
CCn1cc([N+](=O)[O-])c(C(=O)N2N=C(c3cccc4ccccc34)CC2c2ccccc2O)n1 (stereo not drawn)	11µM*	?	?	?	33	8%
COc1ccccc1S(=O)(=O)Cc1ccc(C(=O)N2CCN(c3cc(Cl)ccc3C)CC2)o1	·	?	-5%[46.1 µM]	?	-4	·
Clc1ccccc1/C=C/c1nc(-c2ccccn2)no1	-27%	4µM*	?	?	?	-3%
COc1ccc(Nc2cc3[nH]c(-c4cccc(C(F)(F)F)c4)cc3cn2)cc1OC	·	·	·	·	-20	·
CC(CCc1ccco1)NC(=O)c1cc2c(-c3ccccc3F)nn(C)c2s1 (stereo not drawn)	18µM*	?	·	·	23	-9%
Cc1ccc(C2(c3ccc(C)cc3)CC2C(=O)NCc2cccnc2)cc1 (stereo not drawn)	?	-13%	0%	-18%	-18	0%
CC(=O)Oc1ccc(C(=O)NCCc2ccccc2)cc1	4%	-21%	?	7.1µM*	-3	-4%
COc1cccc(CN2CCC3(CCC(CNC(=O)c4ccco4)O3)CC2)c1OC (stereo not drawn)	·	-5%	·	·	·	·
CN(C)c1ccc(-c2n(C)c3ccccc3[n+]2C)cc1	8.9µM*	·	?	?	-97*	25%
O=C(Nc1ccc2nccnc2c1)Nc1ccccc1Cl	-23%	13%	?	-1%[46.1 µM]	-35	1%
O=C(N/N=C/c1ccc2c(c1)OCO2)c1cc(-c2ccc(F)cc2)nc2ccccc12	-25%	22%	?	0.58µM*	13	0%
O=C(NN=C1CCCC1)c1ccc([N+](=O)[O-])cc1	9%	-11%	·	·	-20	0%
Cc1nc(-c2ccc(NC(=O)CC(C)C)cc2)cs1	-21%	18%	-10%	?	-76*	-14%
CCn1cc(Cl)c(C(=O)N2N=C(c3ccc4ccccc4c3)CC2c2ccccc2O)n1 (stereo not drawn)	?	-25%	?	?	2	7%
CC(C)Cc1ccc(C(C)C(=O)Nc2cccnc2)cc1 (stereo not drawn)	3.2µM*	-26%	?	1%[46.1 µM]	-78*	2%
CCOC(=O)COn1c(=O)c(-c2ccc(OC)cc2)[n+]([O-])c2ccccc21	18%	8%	-1%[46.1 µM]	?	-61*	-1%
CC(C)c1ccc(C(=O)OCC(=O)Nc2cccc(S(=O)(=O)NC3=NCCC3)c2)cc1	·	5%	·	·	-7	·
CC(/C=C/c1ccccc1)=N\NC(=O)c1cc(C)[nH]n1	14µM*	12%	28%	1%	?	-2%
COc1cccc(CNc2nc3ccccc3n2CCN2CCCCC2)c1OC	-4%	-23%	11µM*	?	66	0%
CCOC(=O)c1cccn1C1C(=O)N(C)c2c(F)cccc21 (stereo not drawn)	·	·	·	·	21	·
CCOC(=O)c1ccc(Nc2c(-c3ccc(N(C)C)cc3)nc3nc[nH]n23)cc1	·	5%	·	1%[46.1 µM]	74	·
COc1ccc2c3c(n(C)c2c1)[C@H](CO)N(Cc1nccs1)CC31CCN(C(=O)CN(C)C)CC1	·	·	·	·	13	·
SMILES	HCV inh	FMDV inh	Marburg entry inh	LASV entry inh	HCMV inh	SARS PLP yeast
C(=N\n1cnnc1)/c1ccccn1	1%	4%	?	5%	26	2%
CCc1c(C#N)sc(C(N)=O)c1CC	13%	-19%	20%[46.1 µM]	23%	-74*	1%
Cc1ccc(C)c(Nc2ncnc(N)c2[N+](=O)[O-])c1	6%	-17%	-19%	0%	-27	12%
Cc1nc2[nH]c(=O)[nH]c(=O)c2[nH]1	·	-11%	·	·	·	·
COc1cc(=O)n2c(c1C(=O)N(C)Cc1ccsc1)CCN(Cc1c(C)nc3sccn13)CC2	·	-9%	·	·	·	·
O=c1[nH]c(CN(CCc2ccccc2)S(=O)(=O)c2ccc(Cl)cc2)nc2ccccc12	6%	-17%	1%	2%	-17	-12%
O=C(CN1C(=O)NC2(CCCCCC2)C1=O)N1CCN(c2ccccc2)CC1	-3%	-17%	·	·	0	2%
CCOC(=O)C1CCN(c2ncnc3c2c(-c2ccccc2)cn3-c2ccccc2)CC1	10µM*	-29%	?	?	-38	-8%
CC(=O)c1cccc(NC(=O)C(OC(=O)c2ccccc2NS(=O)(=O)c2cccs2)c2ccccc2)c1 (stereo not drawn)	1%	40%	?	?	-75*	-13%
CC(=O)NC(=S)Nc1ccc(NC(=S)NC(=O)/C=C/c2ccco2)cc1	-15%	28%	-25%	?	-79*	0%
CCOc1ccc(N2CC(C(=O)Nc3ccccc3OC)CC2=O)cc1 (stereo not drawn)	-5%	25%	·	·	5	6%
CC(C)c1cc(-c2nc(-c3ccc(Cl)cc3)no2)n[nH]1	·	-16%	·	?	-68*	·
CCn1c(=NC(=O)CS(=O)(=O)c2ccc(F)cc2)sc2cccc(OC)c21	?	?	?	-36%	?	·
COc1ccc2c(OC)cc(-c3ccccc3)nc2c1	10µM*	-12%	-12%	0%	-5	-34%
Cc1ccc(-c2noc(C3CCN(S(=O)(=O)c4ccc5c(c4)OCCO5)CC3)n2)o1	13µM*	?	?	?	-96*	1%
COc1ccc(NS(=O)(=O)c2ccc(C)c(NC(=O)NC3CCCCC3)c2)cc1	?	-19%	?	10µM*	-33	18%
COc1ccc(OCC(=O)Nc2cccc3cccnc23)cc1	-19%	9%	-22%	2%	2	-6%
Cc1ccccc1Nc1nc(N2CCOCC2)nc(N2CCOCC2)n1	-17%	-26%	6.3µM*	-29%[46.1 µM]	+	-7%
COc1ccc(S(=O)(=O)NC(=O)C2(C)CCN2C(=O)c2ccc(C(F)(F)F)nc2C)cc1 (stereo not drawn)	·	-9%	·	·	10	·
CC(=O)c1c(C)[nH]c(C(=O)Nc2cccc(S(=O)(=O)N3CCOCC3)c2)c1C	?	16%	13%	4%	147	17%
Cc1ccccc1N1CCN(CCCN2C(=O)CC(=C(c3ccccc3)c3ccccc3)C2=O)CC1	?	-18%	-13%	1%	19	12%
COc1ccc(C(=O)Nc2ccc(C3(C#N)CCCC3)cc2)cc1	5.6µM*	16%	11%[14.2 µM]	?	-75*	0%
CCC1CN(CCNC(=O)c2cccnc2OC)Cc2cc(OC)ccc2O1 (stereo not drawn)	·	11%	·	·	·	·
CN(Cc1ccccc1)C1=CC(=[N+]2CCCC2)CC(C)(C)C1	?	?	?	?	-99*	0%
OCCN(CCO)CC(O)COc1ccc2c(c1)OCO2 (stereo not drawn)	3%	3%	?	21%	26	-9%
